NALP1 yeast inh = inhibitors of NALP1 inflammasome in yeast. S. cerevisiae NALP1/ASC/caspase-1 growth, X-gal OD620, 72 h. inhibition, % at 10 µM. 280,000 tested, 0.61% active; in the data active = inhibition mostly above about 24%, no sharp cut-off; inactive = mostly below about 32%
A3A deaminase = blocks human APOBEC3A ssDNA deamination; P31941; recombinant A3A, FAM/TAMRA ssDNA deamination fluorescence; inhibition, % at 20 µM; 330,000 tested, 0.41% active;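 active = at least 40% inhibition at 20 µM here, with at most 30% in a related deaminase screen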
APOBEC3G inh = blocks human APOBEC3G single-stranded DNA deamination; inhibition, % at 20 µM; 330,000 tested, 0.28% active; recombinant A3G, ssDNA deamination FAM/TAMRA fluorescence;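 active = inhibition of at least 40% at 20 µM, with no more than 30% in the related APOBEC3A deaminase screen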
sPLA2-III inh = Blocks human group III sPLA2 activity; AID 743126; QFRET BODIPY PC-A2 liposome hydrolysis, fluorescence; 370,000 tested, 0.56% active; inhibition, % at 12.2 µM;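 active = inhibition above mean plus 3 SD of compounds lying within the high and low control bounds, cut at about 19% in these data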
Target sequence (Q9NZ20 whole entry, looked up): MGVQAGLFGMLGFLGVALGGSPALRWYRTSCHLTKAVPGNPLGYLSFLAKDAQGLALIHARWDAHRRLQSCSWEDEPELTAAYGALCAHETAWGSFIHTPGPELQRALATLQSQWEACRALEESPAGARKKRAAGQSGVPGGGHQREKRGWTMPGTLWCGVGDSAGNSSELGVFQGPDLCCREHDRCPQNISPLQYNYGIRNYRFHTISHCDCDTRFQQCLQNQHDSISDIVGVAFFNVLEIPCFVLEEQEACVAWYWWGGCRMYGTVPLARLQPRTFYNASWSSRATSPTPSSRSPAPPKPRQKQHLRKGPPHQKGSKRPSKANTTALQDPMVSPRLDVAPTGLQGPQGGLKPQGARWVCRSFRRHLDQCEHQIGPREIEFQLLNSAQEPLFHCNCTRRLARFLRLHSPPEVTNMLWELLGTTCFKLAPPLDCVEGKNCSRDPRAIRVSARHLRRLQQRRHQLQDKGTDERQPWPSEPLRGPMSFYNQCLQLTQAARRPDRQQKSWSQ
CTSL1 counter = counter-screen for PFM18AAP inhibitors: inhibitors of F. hepatica cathepsin L1 | recombinant F. hepatica cathepsin L1, Z-Leu-Arg-MCA fluorescence | inhibition, % at 5.96 µM | 300,000 tested, 0.49% active | AID 1906;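 active = inhibition above the mean of all tested compounds plus 3 SD, set per screening campaign, cut at about 17% in these data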
A3G conf = APOBEC3G (human) deaminase inhibition, confirmed; shares compounds with APOBEC3G inh; recombinant A3G ssDNA deaminase, UDG/FAM-TAMRA fluorescence; inhibition, % at 20 µM; 890 tested, 72% active;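 active = inhibition reaching a set limit in any replicate at 20 µM, the limit being 80% of the first screen's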
UDG ctr A3G = inhibits E. coli UDG, flagging false APOBEC3G inhibitors | shares compounds with APOBEC3G inh | UDG counterscreen, FAM/TAMRA oligo fluorescence | inhibition, % at 20 µM | 710 tested, under 10 active;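 active = compounds giving 40% or more inhibition at 20 µM in any one of the three replicates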;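 also: inhibitors lower the FAM signal released by uracil excision and alkaline cleavage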
A number is an active result; n = inactive; x = no result shown. Hits are enriched below; roughly 2% of the tested compounds scored in any of these assays.

SMILES	NALP1 yeast inh	A3A deaminase	APOBEC3G inh	sPLA2-III inh	CTSL1 counter	A3G conf	UDG ctr A3G
CC(C)Cn1c(-c2ccc(F)cc2)n[nH]c1=S	n	n	41	n	n	82	n
COCCCNC(=S)N(CCCO)Cc1cc2cc3c(cc2[nH]c1=O)OCO3	n	n	48	n	n	n	n
O=c1c2c([N+](=O)[O-])cc([N+](=O)[O-])cc2sn1-c1ccc(Br)cc1	n	n	75	x	n	72	x
O=c1c2c([N+](=O)[O-])cc([N+](=O)[O-])cc2sn1Cc1ccccc1	n	n	70	n	n	76	n
O=C1CSc2ccc(C(=O)Nc3cccc(S(=O)(=O)Nc4ccc(Br)cc4)c3)cc2N1	n	n	49	n	n	n	n
O=C(N/N=C/c1cc(Cl)cc(Cl)c1O)c1ccncc1	n	n	n	n	n	x	x
O=C(CCN1CCC(c2ccccc2)C1)c1cccs1 (centres undefined)	n	n	n	n	n	x	x
CC(C)c1ccc(NNC(=O)C2CCC2)cc1	n	n	50	n	n	n	x
CC(C)(C)OC(=O)n1cc(-c2ccccc2)c2c(-c3ccccc3)c(O)ccc21	x	x	x	n	x	x	x
O=C(CN(CC(=O)N1CCOCC1)S(=O)(=O)c1ccc(Br)s1)N1CCOCC1	x	n	46	n	n	58	n
COc1ccc2cc(CCNC(=O)c3cccc([N+](=O)[O-])c3)c(=O)[nH]c2c1	n	n	n	n	n	x	x
CC(=O)N/C(=C/c1ccccc1)C(=O)NC(Cc1ccccc1)C(=O)O (centres undefined)	n	n	43	n	n	n	x
CC1(C)OC(=O)C(=Cc2ccc(-c3ccc(S(N)(=O)=O)cc3)o2)C(=O)O1	n	n	40	n	n	47	x
CC(=O)Nc1cccc(/C(C)=N/NS(=O)(=O)c2ccc(C)cc2)c1	n	n	n	n	n	x	x
Cc1ccc(N(C)c2nc(N)nc(N)c2N=O)cc1	x	x	x	n	x	x	x
O=C(COc1ccc(Br)cc1)NCCCNC(=O)c1cccnc1	n	n	n	n	n	x	x
CCCOc1ccc(C(=O)NNC(=S)NC(=O)CC)cc1	n	n	48	n	n	n	n
CCCC1CCC2(CC1)CCC2OC(=O)Nc1ccc(C)cc1 (centres undefined)	x	x	x	n	x	x	x
Cc1noc(C)c1C(=O)NNc1ccc(C(C)C)cc1	n	n	46	n	n	n	n
COC(=O)c1[nH]c2cc(C)ccc2c1NC(=O)CN1CCc2cc(OC)c(OC)cc2C1	n	n	n	x	n	x	x
Cc1cccc(N2CCN(C(=S)c3ccc([N+](=O)[O-])cc3)CC2)c1	n	n	55	n	n	44	n
CCOc1cc(N2CCOCC2)c(OCC)cc1NC(=O)c1c(-c2ccccc2)noc1C	x	n	n	n	x	x	x
O=S(=O)(Nc1ccccc1F)c1cccc(NC(=S)NCCN2CCOCC2)c1	x	n	71	n	x	80	n
Cc1cc(C(=O)O)ccc1-n1c(C)cc(C=C2C(=O)c3ccccc3C2=O)c1C	n	n	51	n	19	n	x
COc1ccc2c(c1)CCCN2C(=O)C1CCCN(S(=O)(=O)c2ccc(C)c(C)c2)C1 (centres undefined)	x	x	x	n	x	x	x
SMILES	NALP1 yeast inh	A3A deaminase	APOBEC3G inh	sPLA2-III inh	CTSL1 counter	A3G conf	UDG ctr A3G
CCCCC(=O)Nc1sc(C(=O)N(CC)CC)c(C)c1C(=O)OC	n	n	68	n	n	68	n
OC(COC1CCCCC1)CN1CCN(c2ccccc2)CC1 (centres undefined)	x	n	n	n	n	x	x
Cc1ccc(/C(O)=C2/C(=O)C(=O)OC2c2ccc(Cl)cc2)cc1 (centres undefined)	n	n	n	n	n	x	x
CC[n+]1c(/C=C2\C=C(C)CC(C)(C)C2)sc2ccccc21	n	n	50	n	n	57	x
C=CCN1[C@H](C)COc2cccc(F)c2S1(=O)=O	x	x	x	n	x	x	x
O=C(OC12CCCN(C1)/C(=C/c1ccc(Cl)cc1)C2)c1ccc(Cl)cc1 (centres undefined)	x	x	x	n	x	x	x
O=C(CCCOc1ccc(Cl)cc1)N1CCCCC1	n	n	n	n	n	x	x
Cc1ccc2nc(-c3ccc(NC(=O)CSc4nnc(-c5cc(-c6ccc(F)cc6)n[nH]5)n4N)cc3)sc2c1	x	x	x	n	x	x	x
Cc1nc(SCc2ccc(O)c([N+](=O)[O-])c2)c([N+](=O)[O-])[nH]1	n	n	63	n	n	58	n

Bioassay records (PubChem)
